Bioassay records as filed in PubChem BioAssay.
Most compounds without a hit are left out; they make up all but 19% or so of the library.
TDP1 inh – blocks human tyrosyl-DNA phosphodiesterase 1. Potency, µM (series often up to 130 µM), for inactives: at the top dose activity change, negative = inhibition, most hits filed as inhibitors. recombinant TDP1, AlphaScreen DNA substrate cleavage. 350,000 tested, 0.28% active. Q9NUW8; further: potency means the concentration at half of the fitted maximal effect; on the % scale 0 is the no-effect control and ±100 the full control effect; nearly all actives have a fitted effect of over 40% in size
Target sequence (Q9NUW8 whole entry, looked up): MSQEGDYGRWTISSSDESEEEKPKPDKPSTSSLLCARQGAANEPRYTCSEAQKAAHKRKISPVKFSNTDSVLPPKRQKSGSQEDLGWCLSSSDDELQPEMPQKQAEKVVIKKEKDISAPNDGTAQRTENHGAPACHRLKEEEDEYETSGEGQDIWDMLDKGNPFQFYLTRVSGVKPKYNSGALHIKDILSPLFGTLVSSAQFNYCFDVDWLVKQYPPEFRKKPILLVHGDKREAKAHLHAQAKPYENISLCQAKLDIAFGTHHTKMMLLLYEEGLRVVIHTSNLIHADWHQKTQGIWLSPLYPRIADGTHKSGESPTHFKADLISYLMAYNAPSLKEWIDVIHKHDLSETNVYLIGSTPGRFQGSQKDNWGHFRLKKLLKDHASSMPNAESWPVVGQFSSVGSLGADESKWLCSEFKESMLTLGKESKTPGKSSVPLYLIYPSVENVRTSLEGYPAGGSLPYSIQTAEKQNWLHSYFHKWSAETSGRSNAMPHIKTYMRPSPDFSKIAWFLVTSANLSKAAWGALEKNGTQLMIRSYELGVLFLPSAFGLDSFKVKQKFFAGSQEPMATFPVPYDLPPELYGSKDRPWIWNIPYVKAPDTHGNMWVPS
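Steps: enzyme plus compound, 15 min RT; add biotin/phosphotyrosine-FITC oligonucleotide (15 nM final), react 5 min; add donor/acceptor beads (10 ug/ml final), 10 min; read AlphaScreen. Tdp1 at 1 nM final.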
DT40 TDP1 CPT – growth inhibition of DT40 Tdp1-/-;hTDP1 cells with camptothecin (screen for TDP1 inhibitors). 420,000 tested, 12% active. chicken DT40 Tdp1-/-;hTDP1 cells + 20 nM CPT, ATP luminescence, 48 h. Potency, µM (series often up to 46.2 µM), inactives show at the top dose activity change, negative = growth inhibition, hits mostly inhibitors; further: potency means the concentration at half of the fitted maximal effect; on the % scale 0 is the no-effect control and ±100 the full control effect; nearly all actives have a fitted effect of over 55% in size
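Chicken DT40 Tdp1-/- cells complemented with human TDP1, 400 cells/well, exposed to compounds plus 20 nM camptothecin for at least 48 h at 37 C; viability read as ATP content by CellTiter-Glo luminescence.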
TGFb SMAD3 inh – blocks TGF-b signaling. Potency, µM (top dose mostly 46.1 µM), inactives show at the highest dose activity, negative = inhibition, most hits filed as inhibitors. 410,000 tested, 1.2% active. HepG2 CAGA-GFP TGF-b/SMAD3 reporter, GFP fluorescence, 18 h; TGF-beta stimulated, 500 pg/mL final. AID 588855; further: potency means the concentration at half of the fitted maximal effect; on the % scale 0 is the no-effect control and ±100 the full control effect; nearly all actives have a fitted effect of over 65% in size
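Smad-responsive CAGA-GFP expression was quantified in HEPG2 cells exposed to compounds and 500 pg/mL final TGF-beta for 18 h at 37 degrees C; unstimulated wells defined full inhibition.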
DT40 TDP1 no CPT – qHTS for Inhibitors of human tyrosyl-DNA phosphodiesterase 1 (TDP1): qHTS in cells in absence of CPT | DT40 Tdp1-/- hTDP1 cells, no CPT, ATP luminescence, 48 h | 420,000 tested, 15% active | Potency, µM (series often up to 46.2 µM), without a hit: at the highest dose activity change, negative = growth inhibition, actives largely listed as inhibitors | AID 686978, 2013; further: potency means the concentration at half of the fitted maximal effect; on the % scale 0 is the no-effect control and ±100 the full control effect; nearly all actives have a fitted effect of over 55% in size
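Growth of hTDP1-complemented DT40 Tdp1-knockout cells is measured by ATP luminescence after at least 48 hr compound exposure at 37 °C, with DMSO substituting for the 20 nM CPT used in the parallel screen.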
IL-1B inflam inh – inflammasome signaling inhibition, IL-1 beta readout; THP-1 LPS/ATP IL-1B secretion, AlphaLISA, 16 h; hits give low values; activity change, % at 57.5 µM; 360,000 tested, 4.7% active; in the data active means activity change below about -50%; inconclusive means mostly about -30% to -49%; further: on the % scale 0 is the no-effect control and ±100 the full control effect
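THP-1 cells pretreated 1 hr with compounds (up to 57.5 uM final), then stimulated with LPS (250 ng/mL final) plus ATP (1.25 mM final); secreted IL-1B measured by AlphaLISA after 16 hr, decreased signal indicating inhibition.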
HepG2 viability – kills HepG2 cells in TGF-b inhibitor counter-screen | HepG2 CAGA-GFP viability, ATP luminescence, 18 h | Potency, µM (titrated, usually from 46.1 µM), for the others: at the top dose activity change, negative = cytotoxicity, usual class: cytotoxic | 410,000 tested, 0.76% active | AID 588856; further: potency means the concentration at half of the fitted maximal effect
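HepG2 CAGA-GFP cells (1000/well, DMEM with 1% FBS) received compound, then TGF-beta at 500 pg/mL final, and were incubated 18 hours at 37 degrees C. Viability was read by CellTiter-Glo luminescence. Media-only wells were set as complete cell-killing and DMSO as no toxicity.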
Starred values were filed as active, the others as inactive; ? = inconclusive; . = no result shown; [ ] = dose if it differs, or a comment. Unless noted, the call rests on the fitted dose curve; in most records, active means well fitted curve in the direction sought with a large enough effect; inconclusive means small, poorly fitted or top-dose-only effect, or another doubt; inactive means no such curve, though single readings can be large; an effect the other way counts as inactive or inconclusive.

SMILES	TDP1 inh	DT40 TDP1 CPT	TGFb SMAD3 inh	DT40 TDP1 no CPT	IL-1B inflam inh	HepG2 viability
C=CCN(CC=C)Cc1cc(=O)oc2cc(C)c(Cl)cc12	.	?	?	?	12.4	-7.8%
COc1ccccc1/C=C1/SC(=S)N(C(C)C(=O)NC2C=CS(=O)(=O)C2)C1=O (configuration not stated)	10.1%	?	12.4%	?	?	-1.8%
CC1CCN(S(=O)(=O)c2ccc3c(c2)CC(C)N3C(=O)C2CCC2)CC1 (configuration not stated)	5.6%	20.6µM*	?	16.4µM*	-16.8	-9.8%
CCOC(=O)c1c(NC(=O)CN2CCN(C(=O)c3ccco3)CC2)sc(C(N)=O)c1C	4.9%	-28.2%	11.7%	18.4µM*	-11.1	1.0%
CCN1CCN(c2nc3c(C)cccn3c(=O)c2/C=C(\C#N)C(=O)NCCOC)CC1	.	6.6%	-0.9%	18.2%	-15.6	-6.1%
Cc1ncsc1CCSc1nc2ccccc2c(=O)n1C	-1.0%	?	-20.5%	23.1µM*	-11.3	-26.8%
Cc1[nH]c2ccccc2c1C(=O)COC(=O)c1cccc(S(=O)(=O)N2CCCCC2)c1	3.1%	18.4µM*	4.9%	?	24.8	7.3%
O[C@@H]1CN(CC2CCCCC2)[C@@H](c2ccc(Cl)cc2)C[C@H]1n1cc(C2CC2)nn1	.	?	2.7%	23.1µM*	-50.7*	-28.5%
COC(CNS(=O)(=O)c1cc2c3c(c1)CCN3C(=O)CC2)OC	-1.7%	-7.6%	6.6%	28.9%	-6.1	-2.4%
O=C(Cn1c(O)c(/C=C2\C=Nc3ccc(Br)cc32)sc1=O)N1CCCC1	7.5%	20.6µM*	4.7%	?	?	-41.4%
COC(=O)C1=CN(c2ccc3c(c2)OCO3)C(N)=C(C#N)C1c1cccc(F)c1 (configuration not stated)	.	1.3µM*	.	0.651µM*	32.8	.
CCOc1ccccc1NC(=O)[C@@H](NC(=O)c1cccc(S(=O)(=O)N2CCOCC2)c1)C(C)C	-1.2%	-5.4%	-3.7%	-9.8%	22.4	-19.5%
OCCN1CCN(Cc2ccc3c(c2)CN(Cc2cccn2-c2ccccn2)CCO3)CC1	.	-4.9%	.	-20.0%	.	.
Cc1ccc(Nc2nc(N3CCOCC3)nc(N3CCOCC3)n2)cc1	0.0%	18.4µM*	2.5%	18.4µM*	.	-32.1%
Cc1cccc(NC(=O)NC2CCCc3ccccc32)c1 (configuration not stated)	5.9%[56.1 µM]	-27.8%	4.1%	-15.0%	9.7	0.8%
COc1ccc(CC2(CO)CCN(Cc3cnn(-c4ccc(F)cc4)c3)CC2)cc1	6.0%	-16.4%	-18.9%	?	21.9	-29.6%
Cc1cccn2c(=O)c3cc(C(=O)NC(C)c4ccccc4)c(=N)n(CCOCCO)c3nc12 (configuration not stated)	.	23.1µM*	4.9%	25.9µM*	.	-21.2%
O=C(Nc1ccc(Br)cc1)C1CCN(C(=O)c2ccc(F)cc2)CC1	2.6%	?	?	?	-73.2*	-41.8%
COc1cccc(-c2nnc(SCC(=O)Nc3cc(C)on3)o2)c1	7.7%	16.4µM*	-1.7%	?	-6.7	-19.9%
C[N+]1(CC(=O)c2ccc(Br)cc2)CCOCC1	.	2.8%	-14.9%	-8.4%	.	-2.2%
COc1ccc(C(C)=O)cc1CSc1nc(NCCc2ccccc2)c2ccccc2n1	0.5%	18.4µM*	?	10.3µM*	.	-6.0%
Cc1ccc(NC(=O)NCCCN2CCCC2=O)cc1	3.4%	6.6%	7.9%	3.5%	-4.2	6.0%
Cc1ccc(-n2ncc(C(=O)N3CCCCC3)c2C2CCN(C(=O)OC(C)(C)C)CC2)c(C)c1	5.3%	?	-1.5%	?	.	1.9%
CCc1ccc(NC(=O)c2sc3nc(C)c(Cl)c(C)c3c2N)cc1	4.5%	.	0.8%	.	.	-21.2%
CSc1nc2ccc(NC(=O)c3ccc(Cl)s3)cc2s1	.	-28.6%	-27.0%	?	-2.8	-37.0%
SMILES	TDP1 inh	DT40 TDP1 CPT	TGFb SMAD3 inh	DT40 TDP1 no CPT	IL-1B inflam inh	HepG2 viability
CCc1nn(C(CC)C(=O)NCc2cccc(OC)c2OC)c(=O)c2cc3occc3n12 (configuration not stated)	0.8%	20.6µM*	?	18.4µM*	-13.3	-21.1%
O=C(NC(C(=O)N/N=C/c1c2ccccc2cc2ccccc12)c1n[nH]c(=O)c2ccccc12)c1ccccc1 (configuration not stated)	9.4%	8.2µM*	?	10.3µM*	?	-43.4%
Cc1cnc(-n2ncc(C(=O)NCCN3CCOCC3)c2C2CC2)nc1-c1cccs1	.	21.1%	.	-21.7%	.	.
COc1cccc(CNC(=O)c2cc3cc(C)ccc3n2C)c1	-3.6%	-14.6%	6.1%	-14.7%	.	-3.0%
COc1ccc(-c2csc(NC3=NCCCCC3)n2)cc1	8.2%	-3.6%	13.4%	1.6%	-4.3	-2.1%
CN(Cc1nccs1)c1ncnc2ccc(-c3ccc4c(c3)OCO4)cc12	2.1%	.	.	.	.	.
CCc1nc2ccc(C(=O)Nc3cccc(NS(C)(=O)=O)c3)cn2c1N(C=O)CCC(C)C	.	?	19.2%	?	-23.0	6.7%
CCN1CCN(C(=O)COCc2cc(-c3ccc4c(c3)OCO4)on2)CC1	1.2%	-16.9%	19.2%	0.8%	-6.1	-2.9%
CCOC(=O)CNC(=O)CSc1ccc(-c2nc3ccccc3[nH]2)cn1	.	-19.1%	-8.3%	?	?	-26.0%
CCOC(Cn1c(SCc2cc(C(C)=O)ccc2OC)nc2ccccc2c1=O)OCC	0.0%	1.4%	2.4%	-4.3%	17.4	-32.2%
CC(C)CCN1C(=O)c2ccccc2C1c1nnnn1-c1ccc2c(c1)OCCO2 (configuration not stated)	.	23.1µM*	.	16.4µM*	-4.2	.
COc1ccc(C2c3c(N)nc(Cc4ccccc4)nc3Oc3ccc4ccccc4c32)cc1OC (configuration not stated)	1.7%	.	.	.	.	.
O=C(Nc1cccc2cccnc12)c1ccc(Cl)cc1	.	-13.1%	7.2%	-4.8%	-17.4	-5.6%
Cc1cc(C)n2c(Nc3ccc4c(c3)OCCO4)c(C3CC3)nc2n1	.	?	.	18.4µM*	69.9	.
CCOc1ccc(S(=O)(=O)Nc2ccc3c(c2)c(C(C)=O)c(C)n3S(=O)(=O)c2ccc(OCC)cc2)cc1	-4.8%[12.3 µM]	20.6µM*	11.2µM*	5.17µM*	.	-11.8%
